# Laboratory results reported in the antibiotic and cytotoxicity screens of Wong et al. (2023).
# Among all 39,000 compounds or so, about 3,300 (8.5%) were called active. This excerpt belongs to a sample that is enriched for actives.
# System: HepG2
# Test: cytotoxicity call (relative viability < 0.9)
# Conditions: 10 µM
row,Structure (SMILES),cytotoxicity call
1,COc1ccc(S(=O)(=O)N(C)C[C@H]2OCCCC[C@H](C)Oc3ccc(NC(=O)Nc4cccc5ccccc45)cc3C(=O)N([C@@H](C)CO)C[C@H]2C)cc1,inactive
2,CCO[C@@H]1OC(C(=O)N2CCN(Cc3ccc4c(c3)OCO4)CC2)=C[C@H](C)[C@H]1CCCOC(=O)NCCCCCC(=O)NO,inactive
3,C[C@@H]1CCCCO[C@@H](CN(C)S(=O)(=O)c2ccc(Cl)cc2)[C@@H](C)CN([C@@H](C)CO)C(=O)c2cc(NC(=O)Nc3cccc4ccccc34)ccc2O1,active
4,C[C@@H]1CC=CC[C@H](c2ccc3c(c2)OCO3)NC(=O)[C@@H](Cc2ccccc2)N(C)C(=O)c2ccccc2O1,active
5,COc1ccc(S(=O)(=O)Nc2cccc3c2O[C@H](CN(C)S(=O)(=O)c2ccccc2)[C@@H](C)CN([C@H](C)CO)C3=O)cc1,inactive
6,Cc1noc(C)c1NC(=O)Nc1ccc2c(c1)C(=O)N([C@H](C)CO)C[C@H](C)[C@H](CN(C)C(=O)Nc1ccc(C(F)(F)F)cc1)OCCCC[C@H](C)O2,inactive
7,COC1CC(OC2C(C)OC(OC3C(C)=CCC4CC(CC5(C=CC(C)C(C6CCCCC6)O5)O4)OC(=O)C4C=C(C)C(O)C5OCC(=CC=CC3C)C45O)CC2OC)OC(C)C1O (stereo not given),inactive
8,C[C@H](CO)N1C[C@H](C)[C@H](CN(C)C(=O)C2CCOCC2)Oc2cc(C#Cc3ccncc3)ccc2S1(=O)=O,inactive
9,COCC(=O)N1C[C@H](C)[C@@H](OC)CN(C)C(=O)c2cc(NC(=O)Nc3ccccc3)ccc2OC[C@@H]1C,inactive
10,CCOc1nc2c(N)ncnc2n1CC,inactive
11,CCCC[C@@H](O)c1ccccc1,inactive
12,C[C@H](CO)N1C[C@H](C)[C@H](CN(C)C(=O)N[C@H](C)c2ccccc2)OCc2ccccc2-c2c(n(C)c3ccccc23)C1=O,inactive
13,CC=CCC(C)C(O)C1C(=O)NC(CC)C(=O)N(C)CC(=O)N(C)C(CC(C)C)C(=O)NC(C(C)C)C(=O)N(C)C(CC(C)C)C(=O)NC(C)C(=O)NC(C)C(=O)N(C)C(CC(C)C)C(=O)N(C)C(CC(C)C)C(=O)N(C)C(C(C)C)C(=O)N1C (stereo not given),active
14,O=C(C[C@H]1CC[C@@H]2NC[C@H](O)COC[C@H]2O1)NCCN1CCCCC1,inactive
15,N=C1CCCN1Cc1[nH]c(=O)[nH]c(=O)c1Cl,inactive
16,C[C@H](CO)N1C[C@H](C)[C@@H](CN(C)S(=O)(=O)c2ccc(F)cc2)Oc2cc(C#Cc3ccncc3)ccc2S1(=O)=O,inactive
17,CC(Cn1cnc2c(N)ncnc21)OCP(=O)(O)O (stereo not given),active
18,COc1ccc([C@H]2C/C=C\C[C@H](c3cccc(Cl)c3)NC(=O)[C@@H](c3ccccc3)CC(=O)N2)c(OC)c1,inactive
19,C[C@@H]1CN([C@H](C)CO)C(=O)c2cc(C#CCN(C)C)cnc2O[C@H]1CN(C)Cc1ccc2c(c1)OCO2,inactive
20,C[C@@H]1CCCCO[C@H](CN(C)Cc2ccccc2)[C@H](C)CN([C@@H](C)CO)C(=O)c2cc(NC(=O)Nc3cccc4ccccc34)ccc2O1,active
21,O=C(C[C@H]1CC[C@@H]2[C@H](COC[C@H](O)CN2C(=O)Nc2ccc(F)cc2)O1)NCCCN1CCOCC1,inactive
22,CCOn1ccnc1,inactive
23,CCOC(=O)[C@H]1C/C=C/C[C@H](C(=O)OCC)C(=O)O[C@H]2[C@@H](OC)O[C@H](CO)[C@@H](OC(=O)c3c(OC)cccc3OC)[C@@H]2OC1=O,inactive
24,Cc1cnc(CNC(=O)[C@H]2C[C@H]3[C@@H](CCN3S(C)(=O)=O)O2)cn1,inactive
25,C[C@H](CO)N1C[C@H](C)[C@@H](CN(C)Cc2ccc(C(=O)Nc3ccccc3N)cc2)Oc2ccc(NS(=O)(=O)c3ccc(Cl)cc3)cc2CC1=O,inactive
26,C[C@H]1CN([C@@H](C)CO)C(=O)c2cccc(NC(=O)Nc3ccccc3)c2O[C@@H]1CN(C)Cc1ccc(C(F)(F)F)cc1,inactive
27,COc1ccc(S(=O)(=O)N[C@@H]2C=C[C@H](CC(=O)NCCc3ccncc3)O[C@H]2CO)cc1,inactive
28,C[C@@H]1CN([C@@H](C)CO)C(=O)c2cc(-c3ccncc3)cnc2O[C@@H]1CN(C)S(=O)(=O)c1ccc(F)cc1,inactive
29,C[C@@H]1CN([C@H](C)CO)C(=O)c2cc(NC(=O)Nc3ccc4c(c3)OCO4)ccc2O[C@@H](C)CCCCO[C@H]1CN(C)Cc1ccc(Cl)c(Cl)c1,active
30,CC(C)CC#Cc1ccc2c(c1)O[C@@H](CN(C)C(=O)c1ccncc1)[C@H](C)CN([C@H](C)CO)S2(=O)=O,inactive
